Screening results deposited in PubChem by National Center for Advancing Translational Sciences (NCATS).
Sampled rows, rich in hits. Any-hit rate of the full collection: about 2.8%.
KDM5B inhibitor: Primary screen for KDM5B Histone Demethylases FDH-coupled qHTS; Lysine-specific demethylase 5B (Homo sapiens), Q9UGL1; KDM5B demethylase, FDH-coupled NADH fluorescence (FDH is formaldehyde dehydrogenase); Potency, µM (highest dose often 57.7 µM), hits mostly inhibitors; hit rate 2.6% among 220,000; AID 1347165, 2019; further: potency means the concentration at half of the fitted maximal effect; 0% is about no effect; nearly all actives have a fitted effect of over 70% in size
Target sequence (Q9UGL1 whole entry, looked up): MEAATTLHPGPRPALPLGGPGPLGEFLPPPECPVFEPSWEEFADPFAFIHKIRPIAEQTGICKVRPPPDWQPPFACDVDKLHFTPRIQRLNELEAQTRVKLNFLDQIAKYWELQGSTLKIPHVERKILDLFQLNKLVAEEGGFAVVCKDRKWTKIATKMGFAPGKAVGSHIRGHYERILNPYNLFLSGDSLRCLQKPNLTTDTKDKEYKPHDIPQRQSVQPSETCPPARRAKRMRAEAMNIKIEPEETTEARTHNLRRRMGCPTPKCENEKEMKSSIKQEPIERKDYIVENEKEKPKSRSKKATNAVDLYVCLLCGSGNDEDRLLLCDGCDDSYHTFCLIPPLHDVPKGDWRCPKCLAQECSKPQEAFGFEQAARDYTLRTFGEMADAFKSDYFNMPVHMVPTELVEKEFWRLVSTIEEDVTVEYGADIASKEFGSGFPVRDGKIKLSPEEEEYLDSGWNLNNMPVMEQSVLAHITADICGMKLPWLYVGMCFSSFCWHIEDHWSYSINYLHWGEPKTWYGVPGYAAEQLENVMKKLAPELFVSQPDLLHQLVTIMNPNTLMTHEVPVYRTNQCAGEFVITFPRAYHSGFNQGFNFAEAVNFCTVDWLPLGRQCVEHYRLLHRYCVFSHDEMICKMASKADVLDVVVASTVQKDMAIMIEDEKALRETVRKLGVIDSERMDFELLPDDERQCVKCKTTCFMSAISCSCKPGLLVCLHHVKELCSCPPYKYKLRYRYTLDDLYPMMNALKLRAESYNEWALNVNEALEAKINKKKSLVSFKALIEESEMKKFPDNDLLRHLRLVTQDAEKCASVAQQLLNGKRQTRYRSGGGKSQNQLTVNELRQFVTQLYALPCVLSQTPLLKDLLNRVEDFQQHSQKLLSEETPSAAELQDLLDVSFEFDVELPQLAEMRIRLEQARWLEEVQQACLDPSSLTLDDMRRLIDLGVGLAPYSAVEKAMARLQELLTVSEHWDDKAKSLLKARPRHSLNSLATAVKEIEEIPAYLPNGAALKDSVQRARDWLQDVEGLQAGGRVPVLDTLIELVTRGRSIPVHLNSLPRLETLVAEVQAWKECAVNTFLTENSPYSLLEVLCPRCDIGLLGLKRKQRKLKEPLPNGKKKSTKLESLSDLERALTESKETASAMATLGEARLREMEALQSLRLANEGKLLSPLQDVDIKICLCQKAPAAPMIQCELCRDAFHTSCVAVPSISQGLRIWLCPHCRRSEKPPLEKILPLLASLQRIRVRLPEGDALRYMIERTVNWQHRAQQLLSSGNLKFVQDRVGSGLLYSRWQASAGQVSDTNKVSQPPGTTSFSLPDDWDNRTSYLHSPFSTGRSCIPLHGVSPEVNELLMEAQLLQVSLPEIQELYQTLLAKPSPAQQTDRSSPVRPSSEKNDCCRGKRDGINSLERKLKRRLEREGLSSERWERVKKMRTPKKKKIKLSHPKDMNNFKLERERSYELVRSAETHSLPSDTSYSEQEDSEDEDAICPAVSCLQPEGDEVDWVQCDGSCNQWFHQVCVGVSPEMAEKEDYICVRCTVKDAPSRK
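Inhibition is measured as reduced NADH fluorescence generation from FDH coupling to formaldehyde release. Truncated KDM5BΔAP at 200 nM final acts on H3K4me3 peptide (12.5 µM in substrate mix) in pH 7.5 HEPES buffer with Tween-20, 30 min, room temperature.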
IP6K1 inhibitor: Primary qHTS assay for small molecule inhibitors of Inositol hexaphosphate kinase 1 (IP6K1); Inositol hexakisphosphate kinase 1 (Homo sapiens), Q92551; activity change, % (series mostly up to about 58 µM); IP6K1 kinase, ADP-Glo luminescence, 2 h; hits give low values; hit rate 0.81% among 140,000; in the data active means activity change below about -25%; further: on the % scale 0 is the no-effect control and ±100 the full control effect
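ADP-Glo luminescence measures ADP made by human IP6K1 during a 2 h RT reaction with ATP/IP6 (mix at 1.3 mM/130 uM); top library doses 57.5 and 19.1 uM final.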
SNCA expr inhib: Primary qHTS assay for inhibitors of alpha-synuclein gene (SNCA) expression. HEK-293 SNCA-luciferase knock-in, luminescence, 24 h. Potency, µM (doses to about 57.2 µM), for the others: at the highest dose activity change, negative = inhibition, most hits filed as inhibitors. hit rate 0.17% among 140,000. AID 1671194, 2021;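 further: potency means the concentration at half of the fitted maximal effect; plate controls were DMSO cells for no effect and cell-free wells for full effect; nearly all actives have a fitted effect of over 45% in size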
SNCA viab count: GF-AFC viability counterscreen for inhibitors of alpha-synuclein gene (SNCA) expression. Potency, µM (titrated, usually from 57.1 µM), without a hit: at the top dose activity change, negative = cytotoxicity, actives largely listed as cytotoxic. AID 1671193, 2021. hit rate 0.12% among 150,000. HEK-293-SNCA-luc viability, GF-AFC fluorescence, 24 h;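 further: potency means the concentration at half of the fitted maximal effect; 0% = DMSO-treated cells and -100% = medium-only wells without cells; nearly all actives have a fitted effect of over 30% in size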
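HEK-293-SNCA-luc cells (1500/well) plated 24 h, then exposed 24 h to a dilution series; GF-AFC added 30 min at 37C, fluorescence 405/540 nm; normalised to medium-only and DMSO wells, Hill fit.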
The depositor's hits bear a star; i = inactive; ? = inconclusive; / = not tested or not shown; [ ] = another dose, or the depositor's remark. Unless noted, the call rests on the fitted dose curve; in most records, active means well fitted curve in the direction sought with a large enough effect; inconclusive means small, poorly fitted or top-dose-only effect, or another doubt; inactive means no such curve, though single readings can be large; an effect the other way counts as inactive or inconclusive.

SMILES	KDM5B inhibitor	IP6K1 inhibitor	SNCA expr inhib	SNCA viab count
O=C(Cc1ccccc1)NCC1CN(Cc2ccc3[nH]ccc3c2)CC12CN(c1ccccc1)C2 (stereo not drawn)	?	-4	-29%	-16%
CC1CCN(Cc2cc(=O)oc3cc(-c4ccccc4)c(O)cc23)CC1	i	/	/	/
Cc1cc(C)c(CNC(=O)c2cc(-c3ccnn3C)cc3c2OCCN3C(C)C)c(=O)[nH]1	35µM*	-16	13%[87.6 µM]	-1%[87.6 µM]
NC(=O)CCn1cc(CN(CCO)Cc2ccccc2F)c2ccccc21	i	4	3%	20%
CCOC(=O)[C@@H]1CN(C(=O)C2CCCC2)[C@H]2c3cccc(C)c3O[C@@H]12	/	25	/	/
O=C(c1cccc2[nH]ccc12)N1CCC(n2cc(-c3nc(-c4ccccc4)no3)nn2)CC1	28µM*	2	8%	-17%
O=S(=O)(c1ccc(-c2cnc(C3CC3)o2)cc1)N1CCN(c2cccc(Cl)c2)CC1	i	-6	-5%	11%
O=C1[C@H]2CC[C@H](CN(Cc3ccc(-n4ccnc4)cc3)C2)N1CC1CCC1	20µM*	3	0%	-11%
CC(C)C[C@@H]1N[C@H](C(=O)N2CCOCC2)Cc2cn(CC3CC3)c3cccc1c23	35µM*	-7	9%[87.6 µM]	-4%[87.6 µM]
CS(=O)(=O)N1C[C@H]2CCN(C(=O)c3cccc4[nH]ccc34)C[C@H]21	18µM*	5	0%	1%[12.5 µM]
Cc1ccc(C#N)c(N2CCCC(c3nccn3CC3CCC3)C2)n1 (stereo not drawn)	32µM*	-12	?	1%
Clc1ccccc1-c1nnc2sc(Cn3cccn3)nn12	i	/	/	/
Cc1oc2ccn(Cc3ccc(F)cc3)c(=O)c2c1C(=O)O	i	2	-22%	8%
N#C/C(=C\c1ccc(-c2ccc(Cl)cc2Cl)o1)c1nc2ccccc2[nH]1	i	/	/	/
COCCn1c(-n2nc(C)cc2C)nc2c1c(=O)n(Cc1ccccc1)c(=O)n2C	i	/	/	/
Cn1c(Cn2cncn2)nnc1C1CCN(Cc2ccc3ccccc3n2)CC1	?	-17	25%	3%
Cc1ccc(C(=O)COc2cccn3c(=O)c(-c4cc(C)n(-c5ccccc5)n4)c(C)nc23)cc1	?	5	5%	-26%
COc1cc(C)c2c(c1C)C[C@H]([C@H](C)C(=O)O)CC2	i	7	-13%[87.6 µM]	25%[87.6 µM]
Cc1nc(-c2ccccc2)n(Cc2nc(-c3ccc(OC(C)C)cc3)oc2C)c(=O)c1CCO	?	-2	-5%	-2%
CNc1nc2c(s1)C(c1ccccc1F)CC(=O)N2 (stereo not drawn)	35µM*	-11	-9%	-15%
Cc1nnc([C@@H]2CC(F)(F)CN2C(=O)c2cccc3[nH]ccc23)o1	28µM*	14	23%	7%
O=[N+]([O-])c1ccc2c(c1)S(=O)(=O)C=C2	/	/	5µM*	?
Cc1cc(=O)[nH]c(CCNc2nc(-c3ccncc3)nc3c2c(C)nn3C)n1	20µM*	3	-8%	-1%
Oc1ccccc1C=NCCOCCN=Cc1ccccc1O	i	/	/	/
CC(C)NC(=O)c1ccc(-c2ccc(N3CCCCCC3)nc2)cc1	i	6	63%	-11%
SMILES	KDM5B inhibitor	IP6K1 inhibitor	SNCA expr inhib	SNCA viab count
Cn1ccc2c(C(=O)NCc3cccnc3)nc(-c3ccccc3C#N)cc21	13µM*	-7	16%[87.6 µM]	-19%[87.6 µM]
Cc1cccc(Cn2c(SCCC(=O)O)nc3c2c(=O)[nH]c(=O)n3C)c1	i	/	/	/
O=C1CC(c2ccccc2)N(C(=O)C2CC2)CCCN(C(=O)c2ccc3cc[nH]c3c2)CCN1 (stereo not drawn)	28µM*	4	5%	5%
Cc1ccccc1-n1cc(-c2ccnc(NC3CCN(C)CC3)n2)cn1	28µM*	11	-3%	6%
O=C(Nc1cccc(F)c1)c1cc2n(n1)CC(c1ccc(Br)cc1)OC2 (stereo not drawn)	25µM*	5	4%	5%
O=C(NCc1ccc(Cl)cc1)c1cnn2ncccc12	35µM*	-2	145%[87.6 µM]	0%[87.6 µM]
Cn1cccc1C(=O)N1CC(Oc2ccc(-c3nc(-c4ccccc4)no3)cc2)C1	28µM*	8	18%	-7%
O=C1[C@H]2CC[C@H](CN(Cc3cccc(N4CCOCC4)c3)C2)N1CC1CCC1	i	25	-21%	-19%
N#CC1(C(=O)Nc2cccc(Br)c2)CCCC1	i	/	/	/
CC(=O)N1C[C@@H]2CCCN3CCC[C@@H]([C@H]23)[C@H]1CCCC(=O)N1CCN(c2ccc(F)cc2)CC1	i	3	10%	0%
Cn1c(SCC(=O)Nc2ccc(NC(=O)c3ccccc3)cc2)nnc1-c1ccncc1	i	/	/	/
O=C(Nc1cc2ccc(O)cc2oc1=O)c1ccc(F)cc1	i	-13	2µM*	0%
Cc1csc(CNC(=O)c2cccnc2)n1	i	/	/	/
Cc1noc(-c2cccn3c(CNC(=O)c4cccc(Cl)c4)nnc23)n1	14µM*	2	-19%	-2%
Fc1ccc(CCNC(=S)c2cccs2)cc1	i	/	/	/
O=C(NCC1CC1)c1cc(C2CC2)nc2onc(C3CCCN3)c12 (stereo not drawn)	89µM*	-1	60%	-5%
CC1(CCCCc2ccccc2)COc2ccc(C(=O)NCCN3CCOCC3)cc2N1 (stereo not drawn)	35µM*	-8	?	4%[87.6 µM]
Cc1ccc(CSc2nc3c(c(=O)[nH]c(=O)n3C)n2C(C)C)cc1	i	/	/	/
O=c1c2nc(N3CCC(c4ccccc4)CC3)ccc2ncn1-c1cccnc1	35µM*	9	9%[87.6 µM]	-3%[87.6 µM]
CC(C)NC(=O)NC[C@H]1O[C@@H](CO)[C@@H](O)[C@H]1N1CCN(c2ccccn2)CC1	?	-5	-22%	7%
COC[C@@H]1CN(c2cnccn2)C[C@H]1C(=O)NCc1ccccc1OC	22µM*	19	-4%	-2%
COCCN1Cc2ccc(Nc3cccnc3)nc2C(C)(C(=O)NCc2ccncc2)C1 (stereo not drawn)	25µM*	-3	7%[87.6 µM]	3%[87.6 µM]
COc1ccccc1-c1nc2cnccn2c1NCCC(=O)N1CCc2ccccc21	28µM*	3	20%	19%
CC(C)(C)c1nc(C(=O)NCc2ccc(F)cc2)n2ccccc12	89µM*	0	4%	0%
O=C1CC2(CCN(Cc3ccc(F)cc3)CC2)Oc2ccccc21	28µM*	15	9%[87.6 µM]	-8%[87.6 µM]
SMILES	KDM5B inhibitor	IP6K1 inhibitor	SNCA expr inhib	SNCA viab count
COc1ccc(-c2cnc3n[nH]c(-c4ccc(F)cc4C)c3n2)cn1	28µM*	9	-26%[87.6 µM]	4%[87.6 µM]
Cc1ccc2c(c1)C(O)(CC(=O)c1ccco1)C(=O)N2 (stereo not drawn)	i	/	/	/
O=C(NCc1cccs1)c1cc(-c2cccnc2)c2nncn2n1	100µM*	13	7%	-1%
CC(=O)c1c(C)[nH]c(C(=O)C(C)Sc2ccccc2Br)c1C (stereo not drawn)	i	/	/	/
O=C(O)c1ccc(CN2Cc3[nH]cnc3C[C@H]2c2nc(-c3ccc(F)cc3)no2)cc1	?	12	36%[87.6 µM]	12%[87.6 µM]
CCCCn1cc(S(=O)(=O)c2ccccc2)c(=O)c2cc(CC)ccc21	i	/	/	/
